# Assay results published in ChEMBL document CHEMBL3988442, “University of Dundee, Small-Polar-MMV Screening Library” (2021).
# Hit rate of the full screen: of about 66,000 compounds, about 960 (1.5%) showed an effect of 50% or more. What follows is part of a selection rich in strong results, with near analogues and random picks from the rest.
# Test system: Trypanosoma brucei
# Assay: Trypanosoma brucei 72 hour study
# Format: functional, organism-based
# Parameters: scale not given: in the data most compounds retested in dose-response had high values
smiles,measurement,setting,value
O=C1NCCN1C1CCN(CCOc2ccccc2F)CC1,Percent Effect,10 µM,-33.22%
Cc1ccc(CN2C[C@@H]3CCCO[C@@H]3[C@H](N(C)Cc3ccco3)C2)o1.O=C(O)C(F)(F)F.O=C(O)C(F)(F)F,Percent Effect,"30 µM, 30.03 µM",25.08%
CCCN1CCCn2c(nc(CNC(=O)c3cnoc3C)cc2=O)C1.O=C(O)C(F)(F)F,Percent Effect,"30 µM, 30.03 µM",19.21%
O=C(COC1CCCC1)N1C[C@@H]2COC[C@]2(COc2cccnc2)C1.O=C(O)C(F)(F)F,Percent Effect,"30.3 µM, […]",-69.72%
CN(CC1COc2ccccc2O1)C(=O)c1ccc(-c2cn[nH]c2)nc1 (stereo unspecified),Percent Effect,"30 µM, 30.03 µM",34.02%
CCn1nc(C)c(-c2cncn2CCN(C)C2CCCC2)c1C.Cl,Percent Effect,"30.3 µM, […]",-4.685%
O=C(Nc1ccccc1)c1ccc2c(c1)C1(CCCCC1)CN2.O=C(O)C(F)(F)F,Percent Effect,"30.3 µM, […]",97.07%
COc1cc(C2Nc3cc(Cl)ccc3C3=NCCN32)cc(OC)c1OC (stereo unspecified),Percent Effect,"30.3 µM, […]",19.53%
Nc1ncc(-c2ccc(NC(=O)[C@@H]3CCCCN3)cc2)cn1,Percent Effect,"30.3 µM, […]",8.453%
COc1cc(Cc2nc3c([nH]2)CC(C)(C)CNC3=O)cc(OC)c1,Percent Effect,"30 µM, 30.03 µM",-74.64%
CCC1CN(C)c2ccccc2CN1CCn1cncn1 (stereo unspecified),Percent Effect,"30 µM, 30.03 µM",56.46%
Cl.c1cnc(Nc2cncc(C3CCCN3)n2)cn1 (stereo unspecified),Percent Effect,"30.3 µM, […]",99.3%
CC(C)Nc1cc(-c2c[nH]nc2C2CCN(C(=O)C3CCC3)C2)ccn1 (stereo unspecified),Percent Effect,"30.3 µM, […]",100.4%
CNCCNc1nccc(-c2cn(C)nc2C)n1,Percent Effect,"30.3 µM, […]",-7.529%
NC(=O)NC(=O)CCN(Cc1ccccc1)CC1CCOCC1,Percent Effect,"30 µM, 30.03 µM",-38.3%
Cc1oncc1C(=O)N1CC[C@H]2[C@H](C[C@@H](CN(C)C)N2CC2CC2)C1.O=C(O)C(F)(F)F.O=C(O)C(F)(F)F,Percent Effect,"30.3 µM, […]",-0.8006%
Cc1cc2nc(C(C)C)cc(NCCNc3ncccc3C)n2n1,Percent Effect,"30 µM, 30.03 µM",-45.75%
O=C(O)C(F)(F)F.O=C(O)C(F)(F)F.c1cncc(N2CCCC3(CCN(CCN4CCCC4)CC3)C2)c1,Percent Effect,"30.3 µM, […]",-7.746%
O=C(O)C(F)(F)F.O=C(O)C(F)(F)F.O=C(c1ccsc1)N1C[C@@H]2OCCN(CCN3CCCC3)[C@@H]2C1,Percent Effect,"30.3 µM, […]",-142.2%
CCCN(C(=O)c1ccncc1)c1nc2c(s1)CCc1c-2cnn1C,Percent Effect,"30.3 µM, […]",55.53%
COc1ccc(CN2CCn3c(C(=O)N(C)C)cnc3C2)cc1.O=C(O)C(F)(F)F,Percent Effect,"30.3 µM, […]",-109.7%
Cc1cnc(CN(Cc2ccc(Cl)s2)C2CCN(C)C2)o1 (stereo unspecified),Percent Effect,"30 µM, 30.03 µM",-5.686%
O=C(O)C(F)(F)F.c1cnc(N2CCO[C@H]3CN(CC4CCOC4)C[C@H]32)cn1 (stereo partly specified),Percent Effect,"30.3 µM, […]",-89.28%
COc1cc(C(=O)N2C[C@H]3CC[C@@H]2CN(Cc2cscn2)C3)ccn1,Percent Effect,"30 µM, 30.03 µM",1.07%
Cc1noc(C)c1CN1C[C@@H]2COC[C@H](C(=O)N3CCOCC3)[C@@H]2C1.O=C(O)C(F)(F)F,Percent Effect,"30.3 µM, […]",-95.08%
Cl.O=C1CC2(CCCNC2)C(=O)N1Cc1ccc(Cl)cc1 (stereo unspecified),Percent Effect,"30.3 µM, […]",7.931%
Cc1cccnc1NCCNC(=O)c1cnc(-c2cccs2)nc1O,Percent Effect,"30 µM, 30.03 µM",-4.334%
Cn1cc(CN2C[C@@H]3COC[C@H](C(=O)Nc4cccnc4)[C@@H]3C2)cn1.O=C(O)C(F)(F)F.O=C(O)C(F)(F)F,Percent Effect,"30 µM, 30.03 µM",-8.066%
CNC(=O)CN1CCOCC2(C1)CN(C(=O)CC(C)C)CCO2.O=C(O)C(F)(F)F (stereo unspecified),Percent Effect,"30 µM, 30.03 µM",-16.33%
Cc1cnc(N2CCO[C@@H]3CC(COCc4cccnc4)C[C@H]32)nc1.O=C(O)C(F)(F)F.O=C(O)C(F)(F)F (stereo partly specified),Percent Effect,"30.3 µM, […]",-14.97%
CC(C)OCCCN(Cc1ccncc1)Cc1cc(F)ccc1F.Cl,Percent Effect,"30.3 µM, […]",-3.291%
Cc1occc1C(=O)N1CCC2(CC1)CC(OCc1ccccn1)CO2.O=C(O)C(F)(F)F (stereo unspecified),Percent Effect,"30.3 µM, […]",-782.3%
O=C(CCc1ccco1)N1CCCC(n2cccn2)C1 (stereo unspecified),Percent Effect,"30.3 µM, […]",12.32%
Fc1ccc(CN2CCC(F)(F)C3(CCN(c4cnccn4)C3)C2)cc1.O=C(O)C(F)(F)F.O=C(O)C(F)(F)F (stereo unspecified),Percent Effect,"30.3 µM, […]",93.17%
CCOc1cc([C@@H]2N[C@H](c3nccs3)Cc3ccsc32)ccc1OC,Percent Effect,"30.3 µM, […]",9.707%
O=C(C1CCCC1)N1C[C@@H]2CCN(c3cnccn3)C[C@@H]2C1.O=C(O)C(F)(F)F,Percent Effect,"30.3 µM, […]",-13.6%
O=C1NCC(c2ccc(Cl)cc2)Cc2[nH]c(CCN3CCOCC3)nc21 (stereo unspecified),Percent Effect,"30.3 µM, […]",-6.17%
Cc1cc(CCC(N)=O)cc(C2CCCN2Cc2cnc(C)nc2)n1 (stereo unspecified),Percent Effect,"30.3 µM, […]",-5.889%
Cc1cc(C(=O)N2CC[C@@H](N(C)C)[C@@H]2Cc2ccccc2)no1.O=C(O)C(F)(F)F,Percent Effect,"30.3 µM, […]",3.974%
CC(=O)N1CCC(NC(=O)Cc2csc(C(C)(C)C)n2)CC1,Percent Effect,"30.3 µM, […]",-5.92%
CS(=O)(=O)NCCCNC(=O)c1cnc(-c2ccsc2)s1,Percent Effect,"30 µM, 30.03 µM",-7.977%
Cc1ccccc1CNC(=O)Cn1ncc2c1c(C)nn2C,Percent Effect,"30.3 µM, […]",-7.192%
NC(=O)COc1ccc(C2NC(=O)CN2Cc2ccc(Br)cc2)cc1 (stereo unspecified),Percent Effect,"30 µM, 30.03 µM",-15.28%
CCc1cc(CN2CCCCC2c2ccc(F)cc2)on1 (stereo unspecified),Percent Effect,"30.3 µM, […]",-64.98%
O=C1CN(C(=O)c2ccc(F)cc2)CC(O)CN1Cc1cccs1 (stereo unspecified),Percent Effect,"30.3 µM, […]",5.097%
Cc1ncc(CN2CCCC(O)(c3ccc(F)cc3)CC2)n1C.O=C(O)CC(O)(CC(=O)O)C(=O)O (stereo unspecified),Percent Effect,"30.3 µM, […]",5.795%
COc1cccc(CNc2cc(CO)ccc2Cl)c1,Percent Effect,"30.3 µM, […]",-53.68%
O=C(NCC1CCOC1)N1CCN(Cc2ccc3c(c2)CCO3)CC1 (stereo unspecified),Percent Effect,"30 µM, 30.03 µM",54.6%
CO[C@H]1CCN(c2ccc(C)nn2)[C@H]1Cc1cnn(C)c1,Percent Effect,"30 µM, 30.03 µM",12.56%
Fc1ccccc1CN(CCCn1ccnc1)CC1CCOC1.O=C(O)CC(O)(CC(=O)O)C(=O)O (stereo unspecified),Percent Effect,"30.3 µM, […]",-0.3397%
Cc1cc(CCC(=O)O)nc(C2CCCN2c2ccnc(C)n2)n1 (stereo unspecified),Percent Effect,"30.3 µM, […]",3.845%
Cl.Cl.c1cn(-c2cnc(C3CCNCC3)cn2)cn1,Percent Effect,"30.3 µM, […]",-23.68%
CC(C)(C)c1ccc(OCC(N)=O)c(CN2C[C@H]3C[C@H](O)C[C@H]3C2)c1,Percent Effect,"30.3 µM, […]",-10.55%
COc1ccc(C(=O)N2C[C@@H](NC(=O)N(C)C)[C@H](C(C)C)C2)c(OC)n1,Percent Effect,"30 µM, 30.03 µM",-11.49%
Cc1nc(CN2CCCC(N(C)Cc3cscn3)C2)no1 (stereo unspecified),Percent Effect,"30 µM, 30.03 µM",106.7%
Cc1nc(CN(C)C2CCN(Cc3nc4ccccc4s3)C2)no1 (stereo unspecified),Percent Effect,"30 µM, 30.03 µM",13.35%
Cc1nc(CN(C)C2CCN(Cc3nc4ccccc4n3C)C2)no1 (stereo unspecified),Percent Effect,10 µM,-9.408%
same,Percent Effect,"30.3 µM, […]",44.6%
Cc1cc(CN(C)C2CCCN(Cc3noc(C)n3)C2)no1 (stereo unspecified),Percent Effect,"30.3 µM, […]",-25.02%
Cc1nc(CN(C)C2CCN(Cc3ccc4ccccc4n3)C2)no1 (stereo unspecified),Percent Effect,"30.3 µM, […]",99.64%
CN(Cc1cscn1)C1CCCN(Cc2noc(C3CC3)n2)C1 (stereo unspecified),Percent Effect,"30 µM, 30.03 µM",-28.03%
Cc1occc1C(=O)N1C[C@@H]2OCCN(c3ncccn3)[C@@H]2C1.O=C(O)C(F)(F)F,Percent Effect,"30.3 µM, […]",-9.285%
CC[C@@H]1N(Cc2ccc(F)cc2)CCC[C@]12CCC(=O)N2CCOC.O=C(O)C(F)(F)F,Percent Effect,"30.3 µM, […]",-80.81%
C[C@@H](N)C(=O)N1CC2(CCNCC2)c2cc(Cl)ccc21.Cl.Cl,Percent Effect,"30.3 µM, […]",51.33%
CSc1nccc(N2CCC3(CCCN(Cc4cccc(C)c4)C3)C2)n1 (stereo unspecified),Percent Effect,"30.3 µM, […]",99.66%
CCO[C@H]1CO[C@@]2(CCCN(S(=O)(=O)c3cccnc3)C2)C1.O=C(O)C(F)(F)F,Percent Effect,"30 µM, 30.03 µM",23.98%
O=C1OCCN1CCCN1CCCC1c1ccc(O)cc1 (stereo unspecified),Percent Effect,"30.3 µM, […]",-41.53%
Cc1ccc(CN(CCCn2ccnc2)Cc2c[nH]cn2)s1.O=C(O)CC(O)(CC(=O)O)C(=O)O,Percent Effect,"30.3 µM, […]",1.137%
COc1cc(C(=O)N2CCCC(c3cc(C)[nH]n3)C2)cc(OC)c1C (stereo unspecified),Percent Effect,"30.3 µM, […]",-7.766%
Cc1nc(O)cc(C2CCN(Cc3ccc(F)c(F)c3)C2)n1.O=C(O)CC(O)(CC(=O)O)C(=O)O (stereo unspecified),Percent Effect,"30.3 µM, […]",13.84%
CC1c2ncc(COc3cccnc3)n2CCN1Cc1cnn(C)c1.O=C(O)C(F)(F)F.O=C(O)C(F)(F)F (stereo unspecified),Percent Effect,"30.3 µM, […]",2.727%
Cn1cc(CN2CCC(F)(F)C3(CCN(c4cccc(F)c4)C3)C2)cn1 (stereo unspecified),Percent Effect,"30.3 µM, […]",99.39%
Cl.O=c1c2sccc2nc2n1CCN(Cc1ccc(F)c(F)c1)CC2,Percent Effect,"30.3 µM, […]",15.73%
CC(C)CN(Cc1nc2c(cnn2C)c(=O)[nH]1)CC(C)C,Percent Effect,"30.3 µM, […]",3.745%
Cc1ccc(-c2cc(C3CCNCC3)nc(C)n2)cc1.Cl,Percent Effect,"30.3 µM, […]",86.87%
CCOC(=O)C1(CCOC)CCN(Cc2nccn2CC)CC1,Percent Effect,"30.3 µM, […]",-0.1521%
Cc1ccccc1-c1cc(NC(=O)NC2CC2)n(CCO)n1,Percent Effect,"30.3 µM, […]",80.61%
Cc1ccc(N2CCC3(CCN(C(=O)c4ccsc4)CC3)CC2)nn1,Percent Effect,"30 µM, 30.03 µM",20.14%
CNCc1ccc([C@@H]2CN(C(C)=O)C[C@H]2C(N)=O)cc1.Cl,Percent Effect,"30.3 µM, […]",-4.211%
O=C(c1ccc(F)cc1)N1C[C@@H]2CN(c3ncccn3)C[C@@H]2C1,Percent Effect,"30.3 µM, […]",-32.62%
Cc1cc(C)n(CCCn2cncc2-c2ccc3c(c2)CC(C)N3C)n1.Cl (stereo unspecified),Percent Effect,"30.3 µM, […]",83.42%
O=C(NCCN1CCCC1)c1cc2c(s1)CCN2C(=O)c1ccccc1,Percent Effect,"30.3 µM, […]",-8.761%
CCCc1cncnc1N1CCC(NCc2ccncc2)CC1,Percent Effect,"30 µM, 30.03 µM",-66.51%
CC(C)Oc1ncc(C(=O)N2CCC(CC(N)=O)CC2)cc1Cl,Percent Effect,"30.3 µM, […]",-51.28%
CCCN(CCC)c1ncc(S(=O)(=O)c2ccccc2)c(N)n1,Percent Effect,"30.3 µM, […]",81.44%
CN(Cc1ccco1)C[C@H]1OC[C@@H]2CN(c3ncc(F)cn3)CC[C@@H]21.O=C(O)C(F)(F)F.O=C(O)C(F)(F)F,Percent Effect,"30.3 µM, […]",-14.08%
Cl.c1ccc(-c2ccc(C3CNCCO3)nc2)cc1 (stereo unspecified),Percent Effect,"30 µM, 30.03 µM",-8.657%
Cc1nc(CN2CCC3(CCN(c4cnn(C)c4)C3=O)C2)cs1.O=C(O)C(F)(F)F (stereo unspecified),Percent Effect,"30.3 µM, […]",-7.553%
COc1ccc(-c2cc(C3CCNCC3)nc(C)n2)cc1.Cl,Percent Effect,"30.3 µM, […]",0.4357%
O=C(Cc1ccsc1)NCC1OCCc2cn(CC3CC3)nc21 (stereo unspecified),Percent Effect,"30 µM, 30.03 µM",10.27%
CN(CCN1CCOCC1)C(=O)CCc1cccc(Cl)c1,Percent Effect,"30 µM, 30.03 µM",2.26%
